Bioassay records: PubChem BioAssay, several laboratories
The list is not random: actives were taken first. Their share in the collection is about 0.78%.
PKA-R1A activ = activators of PKA-R1A complex. P00514+P68181. PKA-R1A dissociation, Cy5-IP20 fluorescence polarization; scaled: DMSO 0%, 113 µM cGMP 100%. activation, % at 11.4 µM. actives 0.083% (n = 340,000). AID 504707;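 active means percent activation above the mean of all tested compounds plus 3 SD, cut at about 19% in these data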;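 further: higher means more PKAc released from R1A so a rise in polarization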
Yeast superoxide = yeast age-related superoxide inhibition as caloric restriction mimetic; S. cerevisiae aged cells, superoxide DHE fluorescence; hits give low values; superoxide response (% of plate mean), % at 10 µM; actives 0.18% (n = 330,000);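 active means superoxide response under a set limit, about three screen SD below normal, cut at about 65% in these data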;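 further: yeast aged for seven days with compound at 30 °C before DHE staining; 100% = average MFI of all compound-treated wells on the plate with controls excluded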
PKA-R2B act = PKA-R2B complex activation; PKA-R2B holoenzyme dissociation, Cy5-IP20 fluorescence polarization; R2B truncated from residue 108, S112A mutant; 0% DMSO only, 100% 113 µM cGMP; activation, % at 11.4 µM; actives 0.079% (n = 340,000); AID 504700;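 active means activation above a cutoff set at the mean over all compounds plus 3 SD, cut at about 18% in these data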;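 further: higher means more holoenzyme dissociation and a rise in polarization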
Target sequence (P31323 whole entry, looked up, other chains not shown, the tested form may be a part): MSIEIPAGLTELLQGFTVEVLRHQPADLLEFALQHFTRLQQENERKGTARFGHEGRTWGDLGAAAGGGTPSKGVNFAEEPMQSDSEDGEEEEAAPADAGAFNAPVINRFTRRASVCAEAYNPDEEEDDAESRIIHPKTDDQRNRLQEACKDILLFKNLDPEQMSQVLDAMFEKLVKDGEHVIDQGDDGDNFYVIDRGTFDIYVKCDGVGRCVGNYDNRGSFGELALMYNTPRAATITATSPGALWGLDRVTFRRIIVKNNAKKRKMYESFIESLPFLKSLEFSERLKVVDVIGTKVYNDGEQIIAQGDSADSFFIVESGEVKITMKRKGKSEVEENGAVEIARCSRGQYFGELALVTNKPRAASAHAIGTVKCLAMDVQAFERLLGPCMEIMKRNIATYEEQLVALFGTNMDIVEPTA
PolyA inhibitor = inhibitors of polyadenylation in S. cerevisiae. actives 0.02% (n = 300,000). activity score, % at 12 µM. S. cerevisiae SKY197-pL101 polyadenylation reporter, beta-gal luminescence; efflux-impaired pdr1/pdr3 knockout yeast; score 100 = 6 SD above DMSO;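 active means lowest replicate activity score at least 50, where 100 means six control SD above control mean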;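 further: yeast exposed to compound for 9 h at 30 °C; higher score means more reporter readthrough which indicates perturbed polyadenylation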
GASC-1 inh = inhibitors of human GASC-1 (JMJD2C) demethylase. GST-JMJD2C(1-420) H3K9me3 demethylation, DELFIA europium. inhibition, % at 2.35 µM. actives 0.069% (n = 330,000). AID 2099;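 active means more than half of a compound's replicate wells show inhibition beyond 50%, single wells judged on their own value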;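 further: signal counts dimethyl H3K9 product captured on neutravidin plate; 0% = median of DMSO wells and 100% = 0.3 times that DMSO median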
V-ATPase pH = yeast V-ATPase proton transport regulation by pHLuorin. S. cerevisiae, pHLuorin cytosolic pH fluorescence. response, % at 10 µM. actives 0.37% (n = 350,000). AID 504577; in the data active means response mostly above about 7.3%, no sharp cut-off; inactive means mostly below about 5.4%; further: actives read high
R2B FP artifact = FP assay interference, PKA-R2B counter-screen; activation, % at 11.4 µM; actives 6% (n = 270); FP artifact counterscreen, fluorescence polarization; AID 504796; shares compounds with PKA-R2B act; in the data active means activation above about 20%;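 further: Cy5 labelled IP20 peptide probe with compound but no PKA protein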
PKA-R2B confirm = PKA-R2B complex activation, confirmation | shares compounds with PKA-R2B act | fluorescence polarization | activation, % at 11.4 µM | actives 9% (n = 270) | AID 504797; in the data active means activation above about 19%
Target sequence (P31323 whole entry, looked up): as the sequence (P31323 whole entry, looked up, other chains not shown, the tested form may be a part) above
* = called active by the depositor.

For Cc1ccc(OCc2cc(C(=O)NC(C)Cc3cnccn3)no2)cc1C (stereo not given) the results were PKA-R1A activ 3.8, Yeast superoxide 96.2, PKA-R2B act 20.6*, PolyA inhibitor -4.2, GASC-1 inh 8.6, V-ATPase pH 0.3, R2B FP artifact 6.5 and PKA-R2B confirm 4.7.
Screening O=C(OCc1ccc(F)cc1)c1cc(=O)c2ccccc2o1 returned PKA-R1A activ 5.8, Yeast superoxide 105.0, PKA-R2B act 20.6*, PolyA inhibitor -1.7, GASC-1 inh -9.6, V-ATPase pH -2.7, R2B FP artifact 1.2 and PKA-R2B confirm 4.0.
Screening CCc1nnc(NC(=O)CSc2nnc(C)n2-c2ccc(C)cc2)s1 returned PKA-R1A activ -0.6, Yeast superoxide 92.9, PKA-R2B act 18.8*, PolyA inhibitor 18.7, GASC-1 inh 6.1, V-ATPase pH 7.1, R2B FP artifact 4.2 and PKA-R2B confirm 1.4.
For Cc1ccccc1N1CCN(S(=O)(=O)C[C@]23CCC(CC2NC(=O)[C@@H](N)CCS(C)(=O)=O)C3(C)C)CC1 (stereo not given in full) the results were PKA-R1A activ 10.1, Yeast superoxide 97.7, PKA-R2B act 18.7*, V-ATPase pH -2.5, R2B FP artifact 2.0 and PKA-R2B confirm -2.4.
CCOC(=O)C1CCN(S(=O)(=O)c2ccc(OC)c(C(=O)N3CCCCC3)c2)CC1 was read as PKA-R1A activ -1.9, Yeast superoxide 107.3, PKA-R2B act 7.9, PolyA inhibitor -9.4, GASC-1 inh -3.3 and V-ATPase pH -0.7.
Screening CC(C)CSc1ccc(S(=O)(=O)NCC(=O)O)cc1[N+](=O)[O-] returned PKA-R1A activ -0.1, PKA-R2B act 19.0*, V-ATPase pH 1.4, R2B FP artifact 4.2 and PKA-R2B confirm -0.4.
For Cc1ccccc1-n1c(SCC(=O)N/N=C/C=C/c2ccccc2[N+](=O)[O-])nc2ccccc2c1=O the results were PKA-R1A activ -5.5, Yeast superoxide 116.6, PKA-R2B act 20.7*, PolyA inhibitor 3.8, GASC-1 inh -8.8, V-ATPase pH -0.9, R2B FP artifact -1.4 and PKA-R2B confirm -4.7.
Screening O=C(c1ccc(OCC2CCCO2)cc1)N1CCN(c2ccccc2)CC1 (stereo not given) returned PKA-R1A activ 3.7, Yeast superoxide 100.2, PKA-R2B act 19.3*, PolyA inhibitor -11.4, GASC-1 inh -7.8, V-ATPase pH 2.1, R2B FP artifact 2.5 and PKA-R2B confirm 4.7.
Screening CCOC(=O)N/N=C(/C)c1ccc(N2C(=O)C3CCCCC3C2=O)cc1 (stereo not given) returned PKA-R1A activ 1.1, Yeast superoxide 94.0, PKA-R2B act -12.1, PolyA inhibitor -8.2, GASC-1 inh 8.8 and V-ATPase pH -0.6.
Screening COc1ccc(C(=O)OCn2nnc3ccccc3c2=O)cc1OC returned PKA-R1A activ -0.3, Yeast superoxide 117.1, PKA-R2B act -13.2, PolyA inhibitor 1.8, GASC-1 inh -5.4 and V-ATPase pH 5.7.
CNC(=S)NNc1nc(C)cc(C)n1 was read as PKA-R1A activ 0.2, Yeast superoxide 101.2, PKA-R2B act -13.2, PolyA inhibitor 0.2, GASC-1 inh -5.5 and V-ATPase pH -4.1.
For Cc1ccc(C(=O)NCC(=O)N2CCN(c3ccccc3)CC2)cc1 the results were PKA-R1A activ 15.9, Yeast superoxide 96.5, PKA-R2B act 21.3*, PolyA inhibitor 8.4, GASC-1 inh -13.9, V-ATPase pH 0.9, R2B FP artifact -2.8 and PKA-R2B confirm -2.9.
CCCN(C)C[C@@H]1Oc2ncc(Br)cc2C(=O)N([C@@H](C)CO)C[C@H]1C was read as PKA-R1A activ 3.2, PKA-R2B act 20.4*, V-ATPase pH 0.4, R2B FP artifact 5.2 and PKA-R2B confirm 3.4.
